The full ranking holds about 39,000 sequences; the median of “fluorescence intensity (a.u.)” is about 4,300, and the highest 2% start at about 39,000. The entries come from a sample that favours the highest values as a whole.

The target of the experiment is T1, OsSMF1 (Oryza sativa, UniProt Q6ZLB0 1-436).
T1 sequence: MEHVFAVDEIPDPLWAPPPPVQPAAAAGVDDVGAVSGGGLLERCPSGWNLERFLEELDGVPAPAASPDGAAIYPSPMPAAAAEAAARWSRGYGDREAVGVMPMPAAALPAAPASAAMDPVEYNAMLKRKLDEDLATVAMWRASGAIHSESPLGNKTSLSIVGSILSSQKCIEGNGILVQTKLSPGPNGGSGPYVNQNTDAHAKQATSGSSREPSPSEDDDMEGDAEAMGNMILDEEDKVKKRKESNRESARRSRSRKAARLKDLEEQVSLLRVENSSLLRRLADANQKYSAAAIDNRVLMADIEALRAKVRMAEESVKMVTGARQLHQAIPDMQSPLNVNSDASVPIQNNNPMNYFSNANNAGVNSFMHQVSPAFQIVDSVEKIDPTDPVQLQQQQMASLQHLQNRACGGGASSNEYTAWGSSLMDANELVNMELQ
In words: protein-binding microarray (RPBM); PBS, 2% BSA, 51.3 ng/ul salmon testes DNA, 50 uM zinc acetate, 200 nM TF, 25 C, 1 h; high values mean tight binding. To be noted: protein: recombinant; tags: N-terminal polyhistidine and DsRed monomer fusion (pET32a); chain copies: 2; label: CyDye5-dUTP incorporated in the synthesized complementary strand; 3' TTTTT single-stranded linker to array surface; dsDNA, one strand shown. In a few lines: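 Binding signal is defined as the fluorescence intensity of each feature in arbitrary units, read on an Axon 4000B scanner. Transcription factors with N-terminal polyhistidine and DsRed fusions came from E. coli BL21-CodonPlus and were purified on Ni–NTA. They were incubated at 200 nM for 1 h at 25 °C on a custom Agilent array that had been made double-stranded with Cy5-dUTP, with 50 µM zinc acetate present, and the array was washed.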
For “GGGAAGAGAGAAGAGACGAAACAGGGAGGAGGGGATTGGGCGGAGTCACCTAGTGCAG”, the binding signal is 3320 fluorescence intensity (a.u.). The result for “AATTATCTTGAAGCACCTCAACTCAACCTGATGTCATACACGGAGTCACCTAGTGCAG” reads 4390 fluorescence intensity (a.u.); that for “GGCAGCGACCACGACACGTCGTTGTTCCCTCTGCTCCCGCCGGAGTCACCTAGTGCAG”, 6470 fluorescence intensity (a.u.); that for “GAGAGAAGAGGGGAAAAGAGAGAGGAGTTTGATGACGTGGCGGAGTCACCTAGTGCAG”, 39300 fluorescence intensity (a.u.).

Consider “TCCCAAACCCCGCGCCGCCTCTTACCGCTTCGCGTCAGCTCGGAGTCACCTAGTGCAG”, for which the binding signal is 63900 fluorescence intensity (a.u.).

With “GGAGGAGGAGGAGGAGGGAGATGGTGGCGAGCTGACTTGGCGGAGTCACCTAGTGCAG”, the binding signal was 4090 fluorescence intensity (a.u.). As to “TGTGATGTGGGCATGCGTGTGCGCACGTGTTCTATTGGTGCGGAGTCACCTAGTGCAG”, the binding signal was 17600 fluorescence intensity (a.u.).

Take “CAAGAGATAAGGAGCAATCGATCCAGCGTGGCGGCATGCACGGAGTCACCTAGTGCAG”: the binding signal was 3470 fluorescence intensity (a.u.). The result for “TATAATTGCTACGTAAGCGCCACGTCAATGCCATGTCAGACGGAGTCACCTAGTGCAG” reads 15700 fluorescence intensity (a.u.). Consider “TGCGATTTTAGACGATTATCGTGCGATTATCACGGTTATCCGGAGTCACCTAGTGCAG”, for which the binding signal was 3360 fluorescence intensity (a.u.). For the sequence “TGGCAAATAGTTCCGTGATGTCAGCTTGGAAGCATCCTGCCGGAGTCACCTAGTGCAG”, the binding signal is 6410 fluorescence intensity (a.u.).

For the sequence “GAAGCCATCCACGCGGCACCATCGGACGGCTCTCGCGCCCCGGAGTCACCTAGTGCAG”, the binding signal was 5210 fluorescence intensity (a.u.). The result for “TGTTAAATTCGTCTCGCAAAATAGCCTAAGGGTTATAGAACGGAGTCACCTAGTGCAG” reads 40500 fluorescence intensity (a.u.). The result for “ACGCAGCGGGCCAACTCCAACTCATCCCCAGCCTCCACCACGGAGTCACCTAGTGCAG” reads 4360 fluorescence intensity (a.u.). The result for “TTTTCTATAAATTTAGTCAAATATAACAAAGTTTGATTAGCGGAGTCACCTAGTGCAG” reads 42600 fluorescence intensity (a.u.); that for “CACTTGGTAATTACTTCTACTATGTCATCCTTATCATAATCGGAGTCACCTAGTGCAG”, 3200 fluorescence intensity (a.u.); that for “CACCACACGAAGCAGCCACGAACGCAACGCGGGTGCGTCGCGGAGTCACCTAGTGCAG”, 3140 fluorescence intensity (a.u.). As for “TTCACGCCCTGTAACATCGTGTGCATCCATCCCTCCACCGCGGAGTCACCTAGTGCAG”, the binding signal is 4190 fluorescence intensity (a.u.). As to “CAAGCTCATCAACTTCGTTCGGTCCAAGGTGCGTCAGGGTCGGAGTCACCTAGTGCAG”, the binding signal is 3180 fluorescence intensity (a.u.). The result for “AGTTCTACTTGAGTTATGTAATGAATCACAATGCCTTCATCGGAGTCACCTAGTGCAG” reads 53400 fluorescence intensity (a.u.). The result for “CCATGTAAGTGTCACGTCAATGCCACGTGAGACGAAGACCCGGAGTCACCTAGTGCAG” reads 12500 fluorescence intensity (a.u.). For “TATGAAACCTGAAAACAACTTAACACGGGTGTCCTTCGTCCGGAGTCACCTAGTGCAG”, the binding signal was 17500 fluorescence intensity (a.u.). “ATAAATACCAGCTTTCCAACCATCACTTATTCACTTGCCCCGGAGTCACCTAGTGCAG”: the binding signal is 3740 fluorescence intensity (a.u.). As to “GAAACCCGGCCACATCACTCCTTCCCTATGCTCCAGTGAGCGGAGTCACCTAGTGCAG”, the binding signal is 8040 fluorescence intensity (a.u.). The result for “ATGTTATCGTGCTAGTGTCAGCACATTCTCACTGATATTACGGAGTCACCTAGTGCAG” reads 5330 fluorescence intensity (a.u.); that for “CGTAGGCTCGTCGCGGCCACGTACGCCATCCCGAGCTCGGCGGAGTCACCTAGTGCAG”, 6280 fluorescence intensity (a.u.). Take “TATGGATGGGTTTTATTAATAGTCTACGTTTAATATTTATCGGAGTCACCTAGTGCAG”: the binding signal was 4490 fluorescence intensity (a.u.). Regarding “TTCAAATGCCACCTAAGCGCCACGTCAACCCCATAGACTGCGGAGTCACCTAGTGCAG”, the binding signal was 39500 fluorescence intensity (a.u.). “AGGAATGCATTTGTGGTGGGTGCAGGTGCGCGGGTGGCGACGGAGTCACCTAGTGCAG”: the binding signal was 3340 fluorescence intensity (a.u.).

On to “AAACTTTATGTATAGAAATAATATATATATATATATATATCGGAGTCACCTAGTGCAG”, for which the binding signal is 29000 fluorescence intensity (a.u.). The result for “AAATGTTATGAGTACGATGACACATTAAAACACAGTCATTCGGAGTCACCTAGTGCAG” reads 4650 fluorescence intensity (a.u.); that for “CATATATGGACAGGCAACGGCATGTCGTGTTCGTACAAATCGGAGTCACCTAGTGCAG”, 3190 fluorescence intensity (a.u.). The result for “TGAACACGAACGCGACGCTTCTTCTGTCACGTACGCCCGTCGGAGTCACCTAGTGCAG” reads 3200 fluorescence intensity (a.u.). The result for “AGTATGCTTTTCTTAACGATGACGTCAGCATACACCTCGGCGGAGTCACCTAGTGCAG” reads 45200 fluorescence intensity (a.u.); that for “TCTATATTCTACTCAATGCTTGGTTCTAAATTGGCCTCAACGGAGTCACCTAGTGCAG”, 24700 fluorescence intensity (a.u.). Regarding “TCAAAGGGTTTCATAAATTTTATGTATATTTTACAAGATTCGGAGTCACCTAGTGCAG”, the binding signal is 5540 fluorescence intensity (a.u.).

As for “CTGAAATGACCAGAATGCCCCTCCGTCCTACCCCACAATCCGGAGTCACCTAGTGCAG”, the binding signal was 19900 fluorescence intensity (a.u.). In the case of “ATGTATTTTATGACAACAGAGTAAACAATGTGATATACATCGGAGTCACCTAGTGCAG”, the binding signal was 3220 fluorescence intensity (a.u.).

On to “ATCTTTTCTAGTACCAGGATCTTGTGTTGGTGATAGAGAGCGGAGTCACCTAGTGCAG”, for which the binding signal is 42500 fluorescence intensity (a.u.). The result for “GCCTCGTTTGATTGGTCACATGCATGGAAAGAGACTCACACGGAGTCACCTAGTGCAG” reads 16700 fluorescence intensity (a.u.); that for “CTCCCCACTCACTGCCAGGTGGGCCCACCTTGTCGGATTACGGAGTCACCTAGTGCAG”, 3530 fluorescence intensity (a.u.).

For the sequence “GTTGACGGGGTTTGTGAGGTGTGGCGGTGACTTGGAAAGACGGAGTCACCTAGTGCAG”, the binding signal was 3540 fluorescence intensity (a.u.). Take “AATTGTTTACTGATCTTTGCGTTAATGATGATTGTGCCCTCGGAGTCACCTAGTGCAG”: the binding signal is 3160 fluorescence intensity (a.u.).
